C diff growth – inhibitors of Clostridium difficile growth. Clostridium difficile clinical isolate growth, OD600, 24 h; hits give low values. growth activity, negative = inhibition, % at 16 µg/mL (by protocol). actives 0.25% (n = 86,000). AID 1259249;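 active = mean growth activity at or below -80% and every replicate also at or below -80%; inconclusive = mean at or below -80% but some replicate above -80%; inactive = mean growth activity above -80%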
T cruzi growth-1 – inhibitors of T. cruzi proliferation | T. cruzi beta-gal in NIH3T3, GalScreen luminescence, 90 h | actives 5.9% (n = 77,000) | inhibition, % at 8.34 µM;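 active = mean inhibition above about 93%, with at least 55% of replicates each passing it, limit read from the data, passing the limit was not always enough; inconclusive = only one of those two conditions holds; inactive = neither condition holds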
T cruzi growth-2 – blocks T. cruzi growth in NIH3T3 host cells; AID 651739; actives 72% (n = 5,600); T. cruzi beta-gal in NIH3T3, GalScreen luminescence, 90 h; inhibition, % at 8.35 µM; shares compounds with T cruzi growth-1;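 active = mean replicate inhibition above about 95% and at least 55% of replicates individually reaching it, limit read from the data; inconclusive = only one of the two criteria is met; inactive = neither criterion is met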
T cruzi growth-3 – inhibitors of T. cruzi proliferation | shares compounds with T cruzi growth-1 | T. cruzi beta-gal in NIH3T3, GalScreen luminescence, 90 h | inhibition, % at 2.09 µM | actives 21% (n = 5,600) | AID 651740;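 active = mean inhibition above about 95%, with at least 55% of replicates also reaching it, limit read from the data; inconclusive = meets just one of the two conditions; inactive = meets neither condition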
NIH3T3 tox – kills mouse NIH/3T3 fibroblasts. shares compounds with T cruzi growth-1. NIH/3T3 viability, CellTiter-Glo ATP luminescence, 90 h. cytotoxicity (signal decrease), % at 8.35 µM. actives 14% (n = 5,600). AID 651742;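 active = mean signal decrease across replicates above about 35% based on untreated-well scatter, with enough replicates individually passing, limit read from the data; inconclusive = no rule stated though some were filed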
3T3 cytotox 2 – kills mouse NIH/3T3 fibroblasts | shares compounds with T cruzi growth-1 | NIH/3T3 viability, CellTiter-Glo ATP luminescence, 90 h | inhibition, % at 24.9 µM | actives 56% (n = 5,600);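 active = mean loss of cell viability signal at or above a set limit, and enough replicates individually reaching it; inconclusive = meets only the mean limit or only the replicate share; inactive = meets neither condition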
Hits are given with their value; . = inactive; ? = inconclusive; / = no result shown. Shown is part of a subset that was picked to be rich in hits.

SMILES	C diff growth	T cruzi growth-1	T cruzi growth-2	T cruzi growth-3	NIH3T3 tox	3T3 cytotox 2
C[C@@H]1CN([C@@H](C)CO)C(=O)c2cc(C3=CCCCC3)cnc2O[C@H]1CN(C)Cc1ccccc1F	.	.	/	/	/	/
C[C@@H]1CN([C@@H](C)CO)S(=O)(=O)c2ccc(C3=CCCC3)cc2O[C@@H]1CN(C)C(=O)Nc1ccc2c(c1)OCO2	.	.	/	/	/	/
COc1ccc(NC(=O)Nc2cccc3c2O[C@H](CN(C)Cc2ccc(Cl)c(Cl)c2)[C@@H](C)CN([C@H](C)CO)C3=O)cc1	.	.	/	/	/	/
C[C@H](CO)N1C[C@H](C)[C@@H](CN(C)CC2CCCC2)Oc2cc(C#CC3CC3)ccc2S1(=O)=O	/	?	103.7	.	.	105.0
COc1ccccc1C#Cc1ccc2c(c1)O[C@@H](CN(C)Cc1ccncc1)[C@@H](C)CN([C@@H](C)CO)S2(=O)=O	.	123.0	101.1	100.6	.	40.1
COCC#Cc1ccc2c(c1)O[C@H](CN(C)S(=O)(=O)c1ccc(F)cc1)[C@H](C)CN([C@H](C)CO)S2(=O)=O	.	.	/	/	/	/
Cc1ccc(S(=O)(=O)Nc2ccc3c(c2)CC(=O)N([C@@H](C)CO)C[C@@H](C)[C@H](CN(C)Cc2ccc4c(c2)OCO4)O3)cc1	.	99.2	103.5	?	.	?
OC[C@H]1[C@@H](c2ccc(C#Cc3ccccc3F)cc2)[C@H]2CN(Cc3cncnc3)CCCCN21	.	.	/	/	/	/
O=C(C[C@H]1CC[C@H](NC(=O)c2cccc(F)c2)[C@H](CO)O1)Nc1nccs1	/	.	/	/	/	/
C[C@@H]1CCCCO[C@H](CN(C)CC2CCCCC2)[C@H](C)CN([C@H](C)CO)C(=O)c2cc(NC(=O)c3ccccc3)ccc2O1	.	118.0	113.5	.	.	105.0
CC(C)CC#Cc1ccc2c(c1)O[C@@H](CN(C)C(=O)Cc1ccncc1)[C@@H](C)CN([C@@H](C)CO)S2(=O)=O	.	?	103.0	.	.	75.1
CNC[C@@H]1OCCCC[C@@H](C)Oc2ccc(N(C)C)cc2C(=O)N([C@H](C)CO)C[C@@H]1C	.	.	/	/	/	/
CN1C(=O)c2cc(NC(=O)Nc3ccccc3F)ccc2OC[C@H]2O[C@@H](CC(=O)NCc3ccc(-c4ccccc4)cc3)CC[C@H]21	.	.	/	/	/	/
C[C@@H]1CN([C@H](C)CO)C(=O)c2cc(-c3ccccc3)cnc2O[C@H]1CN(C)Cc1ccc(C(=O)O)cc1	.	.	/	/	/	/
C[C@H](CO)N1C[C@H](C)[C@H](CN(C)S(=O)(=O)c2ccc(Cl)cc2)OCCCC[C@H](C)Oc2ccc(NC(=O)Nc3cccc4ccccc34)cc2C1=O	.	98	111	102	.	?
C[C@H](CO)N1C[C@H](C)[C@H](CN(C)CC2CCCCC2)Oc2c(NC(=O)Nc3cccc4ccccc34)cccc2C1=O	.	.	/	/	/	/
Cc1noc(C)c1NC(=O)Nc1ccc2c(c1)C(=O)N([C@H](C)CO)C[C@@H](C)[C@H](CN(C)S(=O)(=O)c1ccccc1)OCCCC[C@H](C)O2	.	.	/	/	/	/
C[C@@H]1CN([C@@H](C)CO)C(=O)c2cc(NC(=O)C3CCCCC3)ccc2O[C@H]1CN(C)Cc1ccccc1	.	.	/	/	/	/
O=C(C[C@H]1C[C@@H]2c3cc(NC(=O)CC4CC4)ccc3O[C@@H]2[C@H](CO)O1)NCc1ccc(-c2ccccc2)cc1	.	103.7	111.7	.	.	.
CCCc1cn(CC[C@@H]2CC[C@H](NC(=O)Cc3cccnc3)[C@H](CO)O2)nn1	.	.	/	/	/	/
Cc1noc(C)c1S(=O)(=O)N(C)C[C@@H]1OCCCC[C@H](C)Oc2ccc(N(C)C)cc2C(=O)N([C@@H](C)CO)C[C@H]1C	.	.	/	/	/	/
N#C[C@H]1[C@H](c2ccc(C#Cc3ccc(F)cc3)cc2)[C@H](CO)N1C(=O)Nc1ccc(F)cc1	.	.	/	/	/	/
Cc1ccc(-c2ccc3c(c2)O[C@@H](CN(C)C(=O)Nc2ccccc2)[C@@H](C)CN([C@H](C)CO)S3(=O)=O)cc1	.	/	/	/	/	/
C/C=C/c1ccc([C@H]2[C@H]3CN(S(=O)(=O)c4cccs4)CCCCN3[C@H]2CO)cc1	.	106	106	.	.	61
N#Cc1cccc(-c2ccc([C@H]3[C@H]4CN(C(=O)Nc5ccc(F)cc5)CCCCN4[C@H]3CO)cc2)c1	.	100	101	.	.	.
SMILES	C diff growth	T cruzi growth-1	T cruzi growth-2	T cruzi growth-3	NIH3T3 tox	3T3 cytotox 2
C[C@@H]1CN([C@H](C)CO)S(=O)(=O)c2ccc(-c3cncnc3)cc2O[C@@H]1CN(C)Cc1cncnc1	.	.	/	/	/	/
C[C@H](CO)N1C[C@H](C)[C@H](CN(C)S(C)(=O)=O)Oc2ncc(-c3cccnc3)cc2C1=O	.	.	/	/	/	/
C[C@@H]1CN([C@@H](C)CO)C(=O)CCCn2cc(nn2)CO[C@H]1CN(C)C(=O)C1CC1	.	?	.	.	.	.
COc1ccc(S(=O)(=O)N(C)C[C@H]2OCCCC[C@@H](C)Oc3ccc(NC(=O)C4CCCCC4)cc3C(=O)N([C@H](C)CO)C[C@@H]2C)cc1	.	.	/	/	/	/
C[C@@H]1CCCCO[C@@H](CN(C)C(=O)Nc2ccc3c(c2)OCO3)[C@@H](C)CN([C@@H](C)CO)C(=O)c2cc(NC(=O)CCCN(C)C)ccc2O1	.	/	/	/	/	/
O=C(C[C@H]1C[C@@H]2c3cc(NC(=O)CC4CC4)ccc3O[C@@H]2[C@@H](CO)O1)NCc1ccc(-c2ccccc2)cc1	.	.	/	/	/	/
Cc1cccc(S(=O)(=O)N2C[C@H]3[C@@H](c4ccccc42)[C@H](CO)N3Cc2cccnc2)c1	.	.	/	/	/	/
O=C(C[C@@H]1CC[C@H]2[C@@H](COC[C@H](O)CN2Cc2ccccc2)O1)NCc1ccccc1Cl	/	.	/	/	/	/
OC[C@H]1[C@@H](c2ccc(C#Cc3ccccc3F)cc2)[C@@H]2CN(Cc3cncnc3)CCCCN12	.	96	104	.	47	104
COc1ccc2c3c([nH]c2c1)[C@@H](CO)N(C(=O)C1CCOCC1)CC31CCN(C(=O)NC(C)C)CC1	.	/	/	/	/	/
O=C(c1ccc2c(c1)OCO2)N1CC2(C1)[C@H](c1ccccc1)[C@H](CO)N2C(=O)C1CCCC1	.	/	/	/	/	/
COc1ccc(S(=O)(=O)N(C)C[C@@H]2Oc3cc(-c4cccc(F)c4)ccc3S(=O)(=O)N([C@@H](C)CO)C[C@@H]2C)cc1	.	/	/	/	/	/
O=C(C1CCCC1)N1CC[C@H]2[C@H](CO)Nc3ccc(-c4cccc(F)c4)cc3[C@H]21	.	/	/	/	/	/
